PubChem BioAssay (NCATS)
Results filed as inconclusive are left out. A number with no mark means an inactive call. Calls of active or inactive are those of the source. The call rests on the fitted dose curve; in most records, active means well fitted curve in the direction sought with a large enough effect; inconclusive means small, poorly fitted or top-dose-only effect, or another doubt; inactive means no such curve, though single readings can be large; an effect the other way counts as inactive or inconclusive.

Assays:
[1] = BET inhibitor-based combinations targeting novel dependencies in MECOM-rearranged (r) AML: OCI-AML3 cell line (AID 2202232); conditions: Potency: OCI-AML3 viability; further: nearly all actives have a fitted effect of over 35% in size;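 on viability (% of control): series mostly up to about 46 µM; plate controls were DMSO vehicle wells for no effect and wells without cells for full effect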
How it was run: (§1)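 A 48 hr incubation preceded viability reading by CellTiter-Glo, with 15 min room-temperature development. Dose series had 11 points; normalization used DMSO and empty wells; AUC was computed and mean-centered per line as Z-AUC.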

[2] = BET inhibitor-based combinations targeting novel dependencies in MECOM-rearranged (r) AML: MV-4-11 cell line (AID 2202233); further: nearly all actives have a fitted effect of over 45% in size;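 on viability, % of control: plate controls were DMSO for no effect and blank wells for full effect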
How it was run: (§2)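 Each compound is tested in an 11-point concentration series against 500 seeded cells/well for 48 hr. The luminescent viability signal is normalized to DMSO and blank wells, then reduced to AUC and a cell-line-centred Z-AUC.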

[3] = BET inhibitor-based combinations targeting novel dependencies in MECOM-rearranged (r) AML: HNT-34 cell line (AID 2202234); further: nearly all actives have a fitted effect of over 35% in size;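 on viability (% of control): plate controls were vehicle wells for no effect and cell-free wells for full effect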
How it was run: as §2

[4] = BET inhibitor-based combinations targeting novel dependencies in MECOM-rearranged (r) AML: AML-191 cell line (AID 2202236; further: nearly all actives have a fitted effect of over 35% in size;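 on viability (% of control): plate controls were vehicle wells for no effect and wells without cells for full effect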)
How it was run: as §1

[5] = BET inhibitor-based combinations targeting novel dependencies in MECOM-rearranged (r) AML: AML-194 cell line (AID 2202237; further: nearly all actives have a fitted effect of over 40% in size;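 on viability (% of control): plate controls were vehicle wells for no effect and wells without cells for full effect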)
How it was run: as §1

[6] = BET inhibitor-based combinations targeting novel dependencies in MECOM-rearranged (r) AML: UCSD-AML1 cell line (AID 2202235); further: nearly all actives have a fitted effect of over 40% in size;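 on viability (% of control): series mostly up to about 46 µM; plate controls were DMSO vehicle wells for no effect and blank wells for full effect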
How it was run: as §2
Potency means the concentration at half of the fitted maximal effect.

With `COc1ccc2c(c1)c(C1=C(c3c[nH]c4ccccc34)C(=O)NC1=O)cn2CCCN(C)C` the Potency [1] was 20.9 µM (active), the Potency [2] was 0.372 µM (active) and the Potency [3] was 16.6 µM (active). For the same compound, the Potency [4] was 23.5 µM (active) and the Potency [5] was 23.5 µM (active).
In the case of `CN(C)CCOc1ccc(-c2nc(-c3ccc4c(c3)CC/C4=N\O)c(-c3ccncc3)[nH]2)cc1`, the Potency [1] is reported as 5.9 µM (active), the Potency [2] is reported as 16.6 µM (active) and the Potency [3] is reported as 14.8 µM (active). For the same compound, the Potency [4] was 16.6 µM (active) and the Potency [5] was 20.9 µM (active).
For `Cc1cc2cc(Oc3ccnc(Nc4cccc(CS(=O)(=O)NCCN(C)C)c4)n3)ccc2[nH]1`, the Potency [1] was 20.9 µM (active), the Potency [2] was 3.32 µM (active) and the Potency [3] was 13.2 µM (active). The Potency [4] was 18.6 µM (active).
For `C=C[C@@H]1CN2CCC1C[C@H]2[C@H](O)c1ccnc2ccc(OC)cc12` (stereo partly drawn), the Potency [1] was 20.9 µM (active), the Potency [2] was 16.6 µM (active) and the Potency [6] was “inactive”. The Potency [4] was “inactive” and the Potency [5] was “inactive”.
For `CCC(=O)N1CCOc2c(cc(-c3cc(OC)cc(OC)c3)cc2C(=O)N[C@H]2CCCN(C)C2)C1`, the Potency [1] was 16.6 µM (active), the Potency [2] was 10.5 µM (active) and the Potency [6] was 20.9 µM (active). The Potency [4] was 14.8 µM (active) and the Potency [5] was 18.6 µM (active).
In the case of `O=C(Nc1ncc(SCCN2CCCC2)s1)[C@]1(c2ccc(S(=O)(=O)C3CC3)cc2)C[C@H]1C1CCCCC1`, the Potency [1] is reported as 20.9 µM (active), the Potency [2] is reported as 11.8 µM (active) and the Potency [3] is reported as 23.5 µM (active). The Potency [4] was 18.6 µM (active) and the Potency [5] was 16.6 µM (active).
With `C=CCN(/C=C1\C(=O)O[C@@H](COC)[C@]2(C)C1=C(O)C(=O)C1=C2[C@@H](OC(C)=O)C[C@]2(C)C(=O)CC[C@H]12)CC=C` the Potency [1] was “inactive”, the Potency [2] was 20.9 µM (active) and the Potency [3] was 20.9 µM (active). For the same compound, the Potency [5] was 18.6 µM (active).
In the case of `C[C@H]1[C@H](C)CC[C@]2(C(=O)O)CC[C@]3(C)C(=CC[C@@H]4[C@@]5(C)CC[C@H](O)C(C)(C)[C@@H]5CC[C@]43C)[C@H]12`, the Potency [1] is reported as “inactive”, the Potency [2] is reported as “inactive” and the Potency [3] is reported as “inactive”. For the same compound, the Potency [4] was “inactive” and the Potency [5] was “inactive”.
With `O=C(O)C[C@H]1CCc2c1[nH]c1ccc(OCc3ccc(C4CCCC4)c(C(F)(F)F)c3)cc21` the Potency [1] was 13.2 µM (active), the Potency [2] was 5.9 µM (active) and the Potency [6] was “inactive”.
For `COC(=O)Nc1nc2ccc(S(=O)c3ccccc3)cc2[nH]1` (stereo not drawn), the Potency [1] was 26.3 µM (active), the Potency [2] was 16.6 µM (active) and the Potency [6] was 7.42 µM (active). For the same compound, the Potency [5] was 7.42 µM (active).
In the case of `Cc1ccc(-n2nc(C(C)(C)C)cc2NC(=O)NCc2cc(F)ccc2Oc2ccc3c(cnn3CCO)c2)cc1`, the Potency [1] is reported as 14.8 µM (active), the Potency [2] is reported as 18.6 µM (active) and the Potency [3] is reported as 0.296 µM (active). For the same compound, the Potency [4] was 18.6 µM (active) and the Potency [5] was 16.6 µM (active).
With `COCc1c(-c2ccc(NC(=O)Nc3cc(C(F)(F)F)ccc3F)c(F)c2)c2c(N)ncnn2c1CN1CCOCC1` the Potency [1] was 10.5 µM (active), the Potency [2] was 0.0263 µM (active) and the Potency [3] was 2.35 µM (active). The Potency [6] was 6.61 µM (active) and the Potency [5] was 5.9 µM (active).
In the case of `CC(=O)N1CCC(Nc2cc(C(=O)NC[C@H](O)CN3CCc4ccccc4C3)ncn2)CC1`, the Potency [1] is reported as 0.0042 µM (active), the Potency [2] is reported as 0.0417 µM (active) and the Potency [6] is reported as “inactive”. The Potency [5] was “inactive”.
For `Nc1ncc(C(=O)NC2CN(C(=O)C3CC3)C2)c2ccc(-c3cccc(F)c3)nc12`, the Potency [1] was 7.42 µM (active), the Potency [2] was 10.5 µM (active) and the Potency [6] was 23.5 µM (active). For the same compound, the Potency [5] was “inactive”.
With `Cc1c(-c2c(-c3ccc(F)o3)sc3ncnc(O[C@@H](Cc4ccccc4OCc4ccnn4CC(F)(F)F)C(=O)O)c23)ccc(OCCN2CCN(C)CC2)c1Cl` the Potency [1] was 0.296 µM (active), the Potency [2] was 0.0235 µM (active) and the Potency [3] was 0.332 µM (active). The Potency [6] was 1.32 µM (active) and the Potency [5] was 4.68 µM (active).
With `C[C@H]1C[C@H]2[C@@H]3CCC4=CC(=O)C=C[C@]4(C)[C@H]3C(=O)C[C@]2(C)[C@@]1(O)C(=O)CO` the Potency [1] was “inactive”, the Potency [2] was “inactive” and the Potency [3] was “inactive”. For the same compound, the Potency [6] was “inactive”, the Potency [4] was “inactive” and the Potency [5] was “inactive”.
In the case of `CCOC(=O)N[C@@H]1CC[C@@H]2[C@@H](C1)C[C@H]1C(=O)O[C@H](C)[C@H]1[C@H]2/C=C/c1ccc(-c2cccc(F)c2)cn1`, the Potency [1] is reported as 14.8 µM (active), the Potency [2] is reported as 26.3 µM (active) and the Potency [6] is reported as “inactive”.
With `c1ccc(-c2cc(CCC3CCNCC3)c3ccccc3n2)cc1` the Potency [1] was 20.9 µM (active), the Potency [2] was 20.9 µM (active) and the Potency [6] was 26.3 µM (active). For the same compound, the Potency [4] was 20.9 µM (active) and the Potency [5] was 26.3 µM (active).
In the case of `Cc1c(NC(=O)c2cc(C(N)=O)nc3cc(F)ccc23)c(C(F)(F)F)nn1Cc1ccc(C(C)(C)C)cc1`, the Potency [1] is reported as 23.5 µM (active), the Potency [2] is reported as “inactive” and the Potency [6] is reported as “inactive”. The Potency [4] was 16.6 µM (active).
In the case of `NC(=O)c1ccc2nc(-c3ccc(C4(N)CCC4)cc3)c(-c3ccccc3)n2n1`, the Potency [1] is reported as 13.2 µM (active), the Potency [2] is reported as 4.17 µM (active) and the Potency [6] is reported as 3.72 µM (active).
For `Nc1nc(-c2nn(Cc3ccccc3F)c3ncccc23)ncc1C1CC1`, the Potency [1] was 5.9 µM (active), the Potency [2] was 1.18 µM (active) and the Potency [6] was 14.8 µM (active).
With `N#Cc1ccc(Cn2cncc2CN2CCN(c3cccc(Cl)c3)C(=O)C2)cc1` the Potency [1] was 2.95 µM (active), the Potency [2] was 7.42 µM (active) and the Potency [6] was 3.72 µM (active).
For `N#Cc1ccc(-c2c(-c3ncn[nH]3)sc(N3CCOCC3)c2C#N)c(F)c1`, the Potency [1] was 5.9 µM (active), the Potency [2] was 5.9 µM (active) and the Potency [3] was 10.5 µM (active). The Potency [6] was 1.32 µM (active) and the Potency [5] was 3.32 µM (active).
In the case of `[O-][n+]1cccc(-c2nc3c(Cl)cccc3cc2[C@@H](Nc2ncnc3cccnc23)C(F)(F)F)c1`, the Potency [1] is reported as 5.25 µM (active), the Potency [2] is reported as 8.33 µM (active) and the Potency [6] is reported as 6.61 µM (active).
In the case of `C[C@@H]1Cc2c([nH]c3ccccc23)[C@@H](c2c(F)cc(/C=C/C(=O)O)cc2F)N1CC(C)(C)F`, the Potency [1] is reported as “inactive”, the Potency [2] is reported as “inactive” and the Potency [6] is reported as “inactive”. For the same compound, the Potency [4] was “inactive”.
With `O=C(/C=C/c1cccnc1)NCCCCC1CCN(C(=O)c2ccccc2)CC1` the Potency [1] was 0.0042 µM (active), the Potency [2] was 0.0209 µM (active) and the Potency [6] was 0.0083 µM (active). For the same compound, the Potency [4] was 0.0059 µM (active) and the Potency [5] was “inactive”.
For `Nc1n[n+]([O-])c2ccccc2[n+]1[O-]`, the Potency [1] was 18.6 µM (active), the Potency [2] was 13.2 µM (active) and the Potency [3] was 16.6 µM (active). For the same compound, the Potency [4] was 18.6 µM (active).
For `C[C@]12CCCN1CC1=NNC(=O)c3cc(F)cc4[nH]c2c1c34`, the Potency [1] was 20.9 µM (active), the Potency [2] was 2.63 µM (active) and the Potency [3] was 5.9 µM (active). The Potency [4] was 18.6 µM (active).
With `Cc1cc(O)cc2c1[C@]1(C)CC[C@H]3C(C)(C)CCC[C@]3(C)[C@H]1C2` the viability (% of control) [1] was 14.4% [at 5.12 µM], the viability, % of control [2] was 0.199% [at 5.12 µM] and the viability (% of control) [6] was 14.8% [at 5.12 µM].
With `Nc1ncccc1-c1nc2ccc(-c3ccccc3)nc2n1-c1ccc(C2(N)CCC2)cc1` the Potency [1] was 18.6 µM (active), the Potency [2] was 11.8 µM (active) and the Potency [3] was 16.6 µM (active). For the same compound, the Potency [4] was 18.6 µM (active) and the Potency [5] was 29.5 µM (active).
In the case of `C=CCNC1=C2C[C@@H](C)C[C@H](OC)[C@H](O)[C@@H](C)/C=C(\C)[C@H](OC(N)=O)[C@@H](OC)/C=C\C=C(/C)C(=O)NC(=CC1=O)C2=O`, the Potency [1] is reported as 10.5 µM (active), the Potency [2] is reported as 1.86 µM (active) and the Potency [6] is reported as 10.5 µM (active). For the same compound, the Potency [4] was 18.6 µM (active) and the Potency [5] was 16.6 µM (active).
